Reference: PubChem BioAssay AID1476 (National Center for Advancing Translational Sciences (NCATS), 2009)
The whole screen tested about 200,000 compounds, of which about 4,500 (2.2%) were called active. Another 12% or so got no clear call; they are omitted. What follows is part of a selection rich in actives, with near analogues and random picks from the rest. Values without a mark were called inactive. Calls come from the whole dose curve; as a rule, active = well fitted inhibition curve with a large enough effect; inconclusive = small, poorly fitted or top-dose-only effect, or effect the other way; inactive = flat fitted curve, though single readings scatter.

molecular target: Cruzipain (Trypanosoma cruzi) (UniProt P25779); experiment: qHTS Assay for Promiscuous and Specific Inhibitors of Cruzain (without detergent); conditions: purified cruzain, Z-FR-AMC fluorescence, no detergent; note: nearly all actives have a fitted effect of over 40% in size;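 for max response, negative = inhibition: plate controls were enzyme without inhibitor for no effect and buffer without enzyme for full effect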
Sequence (P25779 123-467 limits assumed): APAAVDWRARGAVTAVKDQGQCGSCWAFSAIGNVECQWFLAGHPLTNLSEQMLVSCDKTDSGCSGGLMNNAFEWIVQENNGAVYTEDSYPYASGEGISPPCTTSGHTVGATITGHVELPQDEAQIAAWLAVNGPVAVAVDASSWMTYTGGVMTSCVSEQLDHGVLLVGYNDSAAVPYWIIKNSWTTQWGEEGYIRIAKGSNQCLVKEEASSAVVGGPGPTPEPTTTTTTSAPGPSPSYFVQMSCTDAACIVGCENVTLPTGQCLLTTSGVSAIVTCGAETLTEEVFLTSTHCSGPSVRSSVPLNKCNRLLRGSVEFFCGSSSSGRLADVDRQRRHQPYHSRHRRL
Outline: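 Detergent-free condition (0.00005% Triton X-100) in acetate buffer pH 5.5 with DTT. 1.5 nM enzyme and compound were pre-mixed 15 min, then 2 uM Z-FR-AMC substrate added; reaction progress from fluorescence change between first and third reads (60 s).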
Potency is the fitted concentration of half-maximal effect.

SMILES	max response, negative = inhibition	Potency
COC(=O)c1c(NC(=O)CN2CCN(S(=O)(=O)c3ccccc3[N+](=O)[O-])CC2)sc2c1CCC(C)C2 (stereo not drawn)		10 µM (active)
O=C(CSc1nc(Nc2ccc(F)c(F)c2)c2ccccc2n1)c1ccc(Cl)cc1	-24.6%	
O=C(CSCc1cnn(-c2ccccc2)c1-n1cccc1)NCc1ccc(Cl)cc1	5.64%	
NS(=O)(=O)c1ccc(CCNC(=O)CCCCCn2c(=O)[nH]c3ccccc3c2=O)cc1	-15.6%	
COc1ccc(NC(=O)c2ccc3oc(=O)c(S(=O)(=O)c4ccc(F)cc4)cc3c2)c(OC)c1	-3.78%	
Cc1cc(C(=O)OCC(=O)N2c3ccccc3NC(=O)C2(C)C)c(C)n1-c1ccccc1	-5.2%	
COc1ccc(/C(C)=N/NC(=O)CCC(=O)Nc2ccc(Cl)cc2Cl)c(OC)c1	9.51%	
CCOC(=O)C1=C(C)Nc2sc(C(=O)c3ccc(Br)cc3)c(N)c2C1c1ccc(C(=O)OC)cc1 (stereo not drawn)		10 µM (active)
CCCCCCC(=O)Nc1nc(C)c(-c2csc(Nc3cc(Cl)ccc3OC)n2)s1		3.16 µM (active)
COc1ccc(-c2c(C)nn3c(N4CCC(C(=O)NCCC(C)C)CC4)cc(C)nc23)cc1OC	4.69%	
CCCc1nc(NCc2ccc3c(c2)OCO3)c2nnn(Cc3ccccc3Cl)c2n1		7.94 µM (active)
COc1ccc(-n2nc(C(=O)NCCc3ccc(Cl)cc3)c3c4ccccc4n(C)c3c2=O)cc1Cl	-5.4%	
Cc1ccc(Cl)cc1NC(=O)CSc1nccn1C	1.47%	
Cc1ccc(NC(=O)CSc2nc3c([nH]c4ccccc43)c(=O)n2-c2ccccc2)c(C)c1	12.6%	
CCn1c(/C=N/NC(=O)c2ccc(OC)cc2)nc2ccccc21	-22.8%	
COc1ccccc1CC(=O)Nc1ccc([N+](=O)[O-])cc1OC	-6.07%	
COc1ccc([N+](=O)[O-])cc1C1NN=C(c2cccc3ccccc23)S1 (stereo not drawn)		7.94 µM (active)
O=C(ON=C1CCN(S(=O)(=O)c2ccccc2)CC1)c1ccc(Cl)cc1	20.4%	
CCC1=Nc2cc(C(=O)NCC(C)c3ccccc3)ccc2Sc2ccc(C)cc21 (stereo not drawn)		12.6 µM (active)
Nc1nc(SCc2ccccc2Cl)n[nH]1	3.93%	
COc1ccc(CCNC(=O)c2cnc3sc(N4CCCCCC4)nn3c2=O)cc1OC	2.6%	
O=C(CNC(=O)c1ccco1)OCC(=O)c1ccccc1	-5.08%	

SMILES	max response, negative = inhibition	Potency
COC(=O)Cc1ccc(NC(=S)NCc2ccc(Cl)cc2)cc1	-2.73%	
COc1ccc(-c2nn3c(=O)cc(CN4CCN(C(=O)c5ccc(OC)c(OC)c5)CC4)nc3s2)cc1	-11%	
Cc1cc(Cl)ccc1NC(=O)Cc1ccc(NC(=O)N2CCCCc3ccccc32)cc1	8.39%	
COCCNC(=O)c1ccc2c(c1)N=C(C)c1cc(C)ccc1S2	12.7%	
CC(=O)c1sc(NC(=O)c2ccc(C)cc2)nc1C	-25%	
Cc1cc(F)ccc1NC1(c2ccccc2)C(=O)c2ccccc2C1=O	-5.27%	
COC(=O)CN(C(=S)Nc1ccc(Cl)cc1)C1CC(=O)N(c2ccc(OC)cc2)C1=O (stereo not drawn)	-5.17%	
O=C(c1ccccc1)N1CCN(c2ccc([N+](=O)[O-])c(NCc3ccco3)c2)CC1	-12.2%	
Cc1ccc(C(=O)Oc2coc(CSc3nnc(NC(=O)c4cccs4)s3)cc2=O)cc1C		25.1 µM (active)
Cc1ccc(Cc2nc3ccccc3nc2SCC(=O)Nc2cccc(C(F)(F)F)c2)cc1	-25%	
O=C(c1ccco1)n1nc(-c2ccc(Cl)cc2)nc1NCc1ccccc1	14.9%	
Clc1ccc(-c2nnc(SCc3nc4ccccc4s3)o2)cc1	-6.5%	
COc1ccc(F)cc1S(=O)(=O)Nc1ccc2c(c1)OCO2	9.18%	
Cc1cc(C)c2oc(-c3cccc(NC(=O)c4cccc(F)c4)c3C)nc2c1	-10.4%	
O=C(c1ccc2c(c1)N(Cc1ccccc1)C(=O)c1ccccc1S2(=O)=O)N1CCC(Cc2ccccc2)CC1	1.2%	
Cc1cc(-c2csc(N)n2)c(C)n1-c1ccccc1		25.1 µM (active)
CCOC(=O)c1c(NC(=O)/C=C/c2ccc(OC)cc2)sc2c1CCC(C)C2 (stereo not drawn)	-18.7%	
CCOC(=O)c1sc(=S)n2c1[nH]c(=O)c1ccc(C(=O)OC)cc12		25.1 µM (active)
CN(CCCC(=O)Nc1nccs1)S(=O)(=O)c1ccc(Cl)cc1	-7.25%	
Clc1ccccc1CSc1nncn2c1cc1occc12	-9.48%	
COc1ccc(NS(=O)(=O)c2cc3c4c(c2)CC(=O)N4CCC3)cc1Cl	-28.2%	
COC(=O)Cc1nc2ccccc2[nH]1	-1.4%	

SMILES	max response, negative = inhibition	Potency
Cc1ccccc1CS(=O)(=O)CC1Nc2ccc(C(=O)NCc3ccc(Cl)cc3)cc2NC1=O (stereo not drawn)	-11.5%	
CCc1ccc(NC(=O)N2CCN(C(=O)c3nsc4ccccc34)CC2)cc1	-5.87%	
Cc1n[nH]c(=O)n1-c1ccc(Oc2ccccc2)cc1	4.55%	
COC(=O)c1cnc(N2CCN(c3ccccc3OC)CC2)c2ccccc12	5.66%	
Cc1ccccc1N1CCN(CCCOc2ccc3c(C)cc(=O)oc3c2)CC1	-15.8%	
Cc1cc(C)n(-c2c(F)c(F)c(COC(=O)c3ccccc3)c(F)c2F)n1	2.62%	
Cc1ccc(N2C(=O)C(Cc3ccccc3)NC2=S)cc1 (stereo not drawn)	-8.99%	
C/C(=N\Nc1nc2ccccc2[nH]1)c1cccs1		25.1 µM (active)
COC(=O)c1ccc(CSc2nnc(NC(C)C)s2)cc1	5.53%	
CCOc1ccc(N(CC)S(=O)(=O)N2CCCC(C(=O)Nc3ccc(C(C)=O)cc3)C2)cc1 (stereo not drawn)	-0.766%	
O=C(Cn1nc(Cc2cccnc2)c2ccccc2c1=O)N1CCN(c2ccccc2F)CC1	-3.19%	
NS(=O)(=O)c1ccc(NC(=O)COC(=O)c2c3c(nc4ccccc24)/C(=C\c2ccc4c(c2)OCO4)CCC3)cc1		20 µM (active)
Cc1nc(Nc2ccc3c(c2)OCCO3)c2nnn(Cc3ccccc3Cl)c2n1	-5.56%	
CCCn1c2ccccc2c2cnn(CC(=O)N3CCCC(C(=O)OCC)C3)c(=O)c21 (stereo not drawn)	-0.857%	
Cc1ccc(-n2nc(C)c(C(=O)O)c2-n2cccc2)cc1	1.25%	
CC(=O)c1c(Nc2ccccc2)sc(C(=O)c2ccccc2)c1C	5.34%	
CCOc1cccc(C(=O)Nc2nnc(-c3cccs3)s2)c1		15.8 µM (active)
O=C(CCn1c(=S)[nH]c2ccccc2c1=O)NCCCN1CCCC1=O	7.76%	
O=C(Nc1ccc2c(c1)CCC2)c1cccc(S(=O)(=O)Nc2ccccc2Cl)c1	-19.6%	
CCOc1cccc(NC(=O)c2ccc(F)c(S(=O)(=O)N(CC)c3cccc(C)c3)c2)c1	-18%	
CN(c1ccc(C(=O)NCc2ccccn2)cc1)S(C)(=O)=O	-4.77%	
O=C(NCCN1CCOCC1)[C@H](Cc1ccccc1)N1C(=O)c2ccccc2C1=O	-6.89%	

SMILES	max response, negative = inhibition	Potency
Cc1ccc(-c2nn(CCC(=O)Nc3ccc(Cl)c(Cl)c3)c(=O)c3ccccc23)cc1	-2.75%	
Cc1c(C)n(Cc2ccc(Cl)cc2)c2ccc(C(=O)NCCc3ccc(S(N)(=O)=O)cc3)cc12	-27.4%	
O=C(Nc1c2c(nc3ccccc13)CCCC2)c1ccccc1Br	6.61%	
Cc1cc(NS(=O)(=O)c2ccc(NC(=O)c3ccccc3C)cc2)nc(C)n1	11.3%	
O=C(COc1ccc2ccccc2c1)N1CCN(C(=O)c2cccs2)CC1	12.1%	
CCOC(=O)c1c(NC(=O)c2ccc(Br)o2)sc2c1CCCC2	-20.9%	
CCCCOc1ccc(NC(=O)c2cc3c(n(-c4ccc(Cl)cc4)c2=O)CCCC3=O)cc1	7.21%	
Cc1ccc(C)c(N2CCN(C(c3ccccc3)c3nnc(-c4ccccc4)o3)CC2)c1 (stereo not drawn)	-12.6%	
CC1(C)CC(=O)c2c(n(S(=O)(=O)c3ccccc3)c3ccc(NS(=O)(=O)c4ccccc4)cc23)C1		31.6 µM (active)
Cc1cccc(N2CCN(C(=O)Cn3ncc4c5ccccc5n(C)c4c3=O)CC2C)c1 (stereo not drawn)	2.09%	
Cc1nc(SCCOc2ccc(Cl)cc2)[nH]c(=O)c1Cc1ccccc1	-8.31%	
Cc1ccc(-c2nc(SCc3ccc(Br)cc3)n3[nH]c(=O)cc3n2)cc1	-0.81%	
O=C(Nc1ccc2c(c1)CCC2)c1cccc(S(=O)(=O)N2CCN(c3ccc(F)cc3)CC2)c1		20 µM (active)
CCOC(=O)c1c(-c2cccc(C)c2)csc1NC(=O)c1c(-c2ccccc2)noc1C		7.94 µM (active)
N#C/C(=C(/O)Cc1cccc2ccccc12)c1nc2ccccc2s1		12.6 µM (active)
O=C(COc1ccc([N+](=O)[O-])cc1)Nc1ccc(N2CCCC2)cc1		7.94 µM (active)
COc1cccc(NC(=S)NCCCN2CCOCC2)c1	9.47%	
O=C1CCCC2=C1C(c1ccccc1)n1c(s/c(=C/c3cccc(F)c3)c1=O)=N2 (stereo not drawn)	-0.66%	
COc1cccc(-c2cc(C(=O)N/N=C/c3ccc(OC)c(COC(C)=O)c3)c3ccccc3n2)c1	-16%	
CCOC(=O)c1ccc(NC(=O)C2CCN(S(=O)(=O)c3ccc4c(c3)CCCC(=O)N4)CC2)cc1	1.28%	
COc1ccc(C(=O)Nc2ccc(-n3nncc3-c3ccccc3)cc2)cc1OC	25.3%	
COc1cccc(-n2c(=O)c3c(C)c(C(=O)N(C)C)sc3n(Cc3cccc(C)c3)c2=O)c1	-4.38%	
